Several values for one entry are separate records, joined by “and”; a condition that tells them apart may be missing. Identical values can stand only once. Inconclusive results are not listed. Activity calls are given as the source filed them. The call rests on the fitted dose curve; in most records, active means well fitted curve in the direction sought with a large enough effect; inconclusive means small, poorly fitted or top-dose-only effect, or another doubt; inactive means no such curve, though single readings can be large; an effect the other way counts as inactive or inconclusive.
Columns and labels:
[1] = biological target: Tyrosine-protein phosphatase non-receptor type substrate 1 (Homo sapiens) + Leukocyte surface antigen CD47 (Homo sapiens) (UniProt P78324+Q08722); assay: CD47-SIRPalpha protein protein interaction - Alpha assay qHTS validation (AID 1347059);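 further: bead proximity luminescence from CD47 binding SIRPalpha after compound preincubation with SIRPalpha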
Chain of Tyrosine-protein phosphatase non-receptor type substrate 1 (Homo sapiens) + Leukocyte surface antigen CD47 (Homo sapiens) (P78324 whole entry, looked up): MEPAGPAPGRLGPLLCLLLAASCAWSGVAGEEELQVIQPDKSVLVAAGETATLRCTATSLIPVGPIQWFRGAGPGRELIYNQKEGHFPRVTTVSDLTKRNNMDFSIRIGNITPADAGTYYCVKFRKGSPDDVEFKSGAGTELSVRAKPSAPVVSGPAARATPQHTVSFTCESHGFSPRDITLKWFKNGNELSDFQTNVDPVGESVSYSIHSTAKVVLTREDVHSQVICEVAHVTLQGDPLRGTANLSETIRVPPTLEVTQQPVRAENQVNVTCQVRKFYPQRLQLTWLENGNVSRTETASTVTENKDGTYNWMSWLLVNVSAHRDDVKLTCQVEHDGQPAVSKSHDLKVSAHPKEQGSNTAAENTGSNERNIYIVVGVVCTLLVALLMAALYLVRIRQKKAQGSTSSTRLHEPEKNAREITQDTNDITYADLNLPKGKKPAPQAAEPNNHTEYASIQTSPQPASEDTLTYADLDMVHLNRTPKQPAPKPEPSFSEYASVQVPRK
Chain of Tyrosine-protein phosphatase non-receptor type substrate 1 (Homo sapiens) + Leukocyte surface antigen CD47 (Homo sapiens) (Q08722 whole entry, looked up): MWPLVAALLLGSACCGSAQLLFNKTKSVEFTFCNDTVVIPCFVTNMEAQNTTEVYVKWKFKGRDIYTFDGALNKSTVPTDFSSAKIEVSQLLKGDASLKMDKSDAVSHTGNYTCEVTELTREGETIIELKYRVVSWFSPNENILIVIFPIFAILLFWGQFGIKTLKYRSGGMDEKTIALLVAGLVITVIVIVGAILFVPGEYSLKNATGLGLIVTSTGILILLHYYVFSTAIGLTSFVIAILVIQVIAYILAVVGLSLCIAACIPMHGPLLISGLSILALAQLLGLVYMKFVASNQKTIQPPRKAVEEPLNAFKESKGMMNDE
Summary of the method: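 SIRPalpha-biotin 25 nM + cpd, 30 min RT, dark; add CD47-His 12.5 nM, 30 min; add Ni-NTA/SAV beads 10 ug/mL, 30 min; AlphaScreen. Buffer PBS pH 7.4 + 0.05% IGEPAL CA-630. Non-biotinylated SIRPalpha as control inhibitor.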

[2] = biological target: Parathyroid hormone/parathyroid hormone-related peptide receptor (Homo sapiens) (UniProt Q03431); assay: qHTS for PTHR1 Agonists: Optimization Screen against the NCGC LOPAC library (AID 1347079);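 further: GloSensor cAMP luminescence in HEK-293 GP2 cells expressing human PTHR1 with IBMX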
Chain of Parathyroid hormone/parathyroid hormone-related peptide receptor (Homo sapiens) (Q03431 whole entry, looked up): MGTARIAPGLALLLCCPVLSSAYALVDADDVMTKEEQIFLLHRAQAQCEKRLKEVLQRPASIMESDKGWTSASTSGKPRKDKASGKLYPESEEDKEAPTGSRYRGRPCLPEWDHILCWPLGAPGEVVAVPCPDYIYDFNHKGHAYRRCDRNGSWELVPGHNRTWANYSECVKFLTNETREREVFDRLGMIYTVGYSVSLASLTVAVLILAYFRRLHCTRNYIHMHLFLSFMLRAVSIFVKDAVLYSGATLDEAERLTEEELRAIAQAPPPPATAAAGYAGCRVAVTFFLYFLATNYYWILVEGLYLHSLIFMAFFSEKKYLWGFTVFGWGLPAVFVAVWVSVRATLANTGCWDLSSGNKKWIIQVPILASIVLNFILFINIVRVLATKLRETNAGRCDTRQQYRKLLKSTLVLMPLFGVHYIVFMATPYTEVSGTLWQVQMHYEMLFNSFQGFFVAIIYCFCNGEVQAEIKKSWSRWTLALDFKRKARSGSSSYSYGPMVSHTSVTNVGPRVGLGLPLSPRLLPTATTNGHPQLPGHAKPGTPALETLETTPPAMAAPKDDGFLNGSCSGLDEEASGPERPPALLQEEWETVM
Summary of the method: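 HEK-293 GP2 cells, PTHR1 + GloSensor cAMP; 3000 cells/well, o/n. Luciferin + IBMX 0.5mM each (stock), 1 hr 37C. Cpd titration, 1 hr 37C. Lum after 15 min RT. Ctrl M-PTH(1-15) top 10uM.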

[3] = qHTS of pediatric cancer cell lines to identify multiple opportunities for drug repurposing: Primary screen for TC32 cells (AID 1347089); further: nearly all actives have a fitted effect of over 60% in size; further: potency means the concentration at half of the fitted maximal effect
Summary of the method: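 In the primary qHTS, MIPE compounds were tested at 11 concentrations (0.78 nM to 46 µM) and NPC compounds at 8 (0.59 nM to 46 µM) on TC32 cells for 48 h. CellTiter-Glo luminescence gave viability.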

[4] = qHTS of pediatric cancer cell lines to identify multiple opportunities for drug repurposing: Primary screen for DAOY cells (AID 1347090); further: nearly all actives have a fitted effect of over 55% in size; further: potency means the concentration at half of the fitted maximal effect
Summary of the method: (§1)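 Viability measured as metabolically active cells via CellTiter-Glo luminescence following 48 hours of compound exposure, 11-point dilutions in confirmatory testing. 500-1,000 cells/well plated 5 hours before dosing; controls were DMSO and 2.3 µM bortezomib.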

[5] = qHTS of pediatric cancer cell lines to identify multiple opportunities for drug repurposing: Primary screen for SK-N-MC cells (AID 1347093); further: potency means the concentration at half of the fitted maximal effect
Summary of the method: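 Metabolically active cells were quantified by ATP-dependent luminescence (CellTiter-Glo, 15 min at room temperature) following 48 h treatment. Cells had been plated at 500-1,000 per well and settled for 5 h beforehand.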

[6] = qHTS of pediatric cancer cell lines to identify multiple opportunities for drug repurposing: Primary screen for U-2 OS cells (AID 1347096); further: nearly all actives have a fitted effect of over 50% in size; further: potency means the concentration at half of the fitted maximal effect
Summary of the method: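 Viability after 48 h compound treatment at 37C, 500-1,000 cells/well, read as ATP luminescence with CellTiter-Glo. Primary screens used 11-point (MIPE, 0.78 nM-46 µM) or 8-point (NPC, 0.59 nM-46 µM) final concentrations; follow-up screens used 11-point dilutions.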

[7] = qHTS of pediatric cancer cell lines to identify multiple opportunities for drug repurposing: Primary screen for SJ-GBM2 cells (AID 1347091); further: potency means the concentration at half of the fitted maximal effect
Summary of the method: as §1

[8] = qHTS of pediatric cancer cell lines to identify multiple opportunities for drug repurposing: Primary screen for BT-37 cells (AID 1347094); further: potency means the concentration at half of the fitted maximal effect
Summary of the method: (§2)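 Viability was measured as metabolically active cells after 48 hours of treatment, read by CellTiter-Glo luminescence. Compounds were tested at multiple final concentrations, giving concentration-response curves.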

[9] = qHTS of pediatric cancer cell lines to identify multiple opportunities for drug repurposing: Primary screen for NB-EBc1 cells (AID 1347095); further: potency means the concentration at half of the fitted maximal effect
Summary of the method: as §2

[10] = qHTS of pediatric cancer cell lines to identify multiple opportunities for drug repurposing: Primary screen for A673 cells (AID 1347092); further: nearly all actives have a fitted effect of over 45% in size; further: potency means the concentration at half of the fitted maximal effect
Summary of the method: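 48 h compound exposure, A673, 500-1,000 cells/well, 37 degrees C/5% CO2. MIPE: 11-point, 0.78 nM-46 µM; NPC: 8-point, 0.59 nM-46 µM (final). Readout CellTiter-Glo luminescence after 15 min RT.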

Measured: Potency

CC(C)(Oc1ccc(C2CC2(Cl)Cl)cc1)C(=O)O (stereo not drawn)
inactive: [1] | [2] | [3] | [4] | [5] | [6]

CCOC(=O)Nc1ccc(NCc2ccc(F)cc2)nc1N
not listed: [10]
inactive: all other assays above

OCCN(CCO)c1nc(N2CCCCC2)c2nc(N(CCO)CCO)nc(N3CCCCC3)c2n1
active: [5] 23.5 µM
not listed: [4] | [10]
inactive: all other assays above

CN(C)c1nc(N(C)C)nc(N(C)C)n1
not listed: [5]
inactive: all other assays above

COc1ccc2[nH]cc(CCNC(C)=O)c2c1
not listed: [5]
inactive: all other assays above

C[C@](N)(Cc1ccc(O)c(O)c1)C(=O)O
not listed: [10]
inactive: all other assays above

COc1ccccc1OCCNCC(O)COc1cccc2[nH]c3ccccc3c12 (stereo not drawn)
not listed: [5] | [8]
inactive: all other assays above

CN1CCC(=C2c3ccccc3CC(=O)c3sccc32)CC1
active: [5] 6.62 µM
not listed: [4] | [10]
inactive: all other assays above

Cc1cn([C@H]2C=C[C@@H](CO)O2)c(=O)[nH]c1=O
not listed: [4] | [5]
inactive: all other assays above

NC12CC3CC(CC(C3)C1)C2
not listed: [5] | [10]
inactive: all other assays above

Nc1nc2c(ncn2COC(CO)CO)c(=O)[nH]1
inactive: [1] | [2] | [3] | [4] | [9] | [6]

Nc1nnc(-c2cccc(Cl)c2Cl)c(N)n1
not listed: [5]
inactive: all other assays above

Clc1ccc(C(c2ccccc2Cl)C(Cl)Cl)cc1 (stereo not drawn)
active: [10] 23.5 µM | [5] 16.6 µM | [9] 21.1 µM and 18.7 µM
not listed: [8]
inactive: all other assays above

N[C@@H](Cc1c[nH]c2ccc(O)cc12)C(=O)O
not listed: [8] | [9]
inactive: all other assays above

O=C1Cc2cc(CCN3CCN(c4nsc5ccccc45)CC3)c(Cl)cc2N1
not listed: [8] | [10]
inactive: all other assays above

O=c1c(-c2ccc(O)cc2)coc2cc(O)cc(O)c12
active: [9] 23.7 µM
not listed: [8] | [10]
inactive: all other assays above

O=c1[nH]cc(F)c(=O)[nH]1
active: [9] 9.44 µM and 2.64 µM
not listed: [5] | [8] | [10]
inactive: all other assays above

Cc1cc(C(C)(C)C)cc(C)c1CC1=NCCN1
not listed: [5]
inactive: all other assays above

CC(C)Cc1ccc(C(C)C(=O)O)cc1 (stereo not drawn)
not listed: [8]
inactive: all other assays above

CCC1(c2ccccc2)C(=O)NCNC1=O
not listed: [4] | [5] | [10]
inactive: all other assays above

CN1CCC(=C2c3ccccc3C=Cc3ccccc32)CC1
active: [10] 18.7 µM
not listed: [5] | [8]
inactive: all other assays above

Cn1c(=O)c2[nH]cnc2n(C)c1=O
not listed: [5]
inactive: all other assays above

CN1C(C(=O)Nc2ccccn2)=C(O)c2ccccc2S1(=O)=O
not listed: [5] | [8] | [9]
inactive: all other assays above

CC(C)C(=O)Nc1ccc([N+](=O)[O-])c(C(F)(F)F)c1
active: [4] 4.69 µM | [10] 0.0118 µM
inactive: [1] | [2] | [3] | [9] | [6]

COc1cc2nc(N3CCN(C(=O)C4COc5ccccc5O4)CC3)nc(N)c2cc1OC (stereo not drawn)
active: [10] 18.7 µM | [5] 29.6 µM
not listed: [7] | [8]
inactive: all other assays above

O=C(CCCN1CCC(O)(c2ccc(Cl)cc2)CC1)c1ccc(F)cc1
not listed: [7]
inactive: all other assays above

CN(C)CCC=C1c2ccccc2C=Cc2ccccc21
not listed: [5] | [7] | [10]
inactive: all other assays above

CC(=O)OCC(CCn1cnc2cnc(N)nc21)COC(C)=O
not listed: [2]
inactive: all other assays above

CS(=O)(=O)CCNCc1ccc(-c2ccc3ncnc(Nc4ccc(OCc5cccc(F)c5)c(Cl)c4)c3c2)o1
inactive: [3]
active: [4] 0.235 µM | [7] 10.5 µM | [10] 74.3 nM and 21.1 µM | [5] 93.5 nM and 11.9 µM | [8] 24.3 µM and 27.6 µM | [9] 3.72 µM | [6] 18.7 µM

Cc1ccccc1N1C(=O)c2cc(S(N)(=O)=O)c(Cl)cc2NC1C (stereo not drawn)
not listed: [1]
inactive: all other assays above

C[C@@H]1CC(=O)NN=C1c1ccc(NN=C(C#N)C#N)cc1
inactive: [3] | [8] | [6]
active: [4] 26.6 µM | [10] 23.5 µM

Clc1ccc2nsnc2c1NC1=NCCN1
not listed: [1] | [5]
inactive: all other assays above

CC(COc1ccccc1)N(CCCl)Cc1ccccc1 (stereo not drawn)
inactive: [2] | [3] | [4] | [7] | [5] | [6]

Cn1c(=O)c2c(ncn2C)n(C)c1=O
not listed: [1]
inactive: all other assays above

COc1ccc(CCN(C)CCCC(C#N)(c2ccc(OC)c(OC)c2)C(C)C)cc1OC (stereo not drawn)
not listed: [1]
inactive: all other assays above

O=c1c(O)c(-c2ccc(O)c(O)c2)oc2cc(O)cc(O)c12
active: [10] 14.8 µM | [5] 8.33 µM | [9] 23.5 µM
inactive: [2] | [3] | [7] | [6]

CC[N+](CC)(CC)CCOc1cccc(OCC[N+](CC)(CC)CC)c1OCC[N+](CC)(CC)CC
not listed: [1]
inactive: all other assays above

CC1COc2c(N3CCN(C)CC3)c(F)cc3c(=O)c(C(=O)O)cn1c23 (stereo not drawn)
not listed: [1] | [10]
inactive: all other assays above

CN(C)C(=O)C(CCN1CCC(O)(c2ccc(Cl)cc2)CC1)(c1ccccc1)c1ccccc1
active: [10] 18.7 µM | [5] 18.7 µM | [8] 24.3 µM
inactive: [1] | [2] | [9] | [6]

Cc1cnc(C(=O)NCCc2ccc(S(=O)(=O)NC(=O)NC3CCCCC3)cc2)cn1
not listed: [1]
inactive: all other assays above

CN(C)C(=N)N=C(N)N
not listed: [1] | [2]
inactive: all other assays above

C[C@H]1c2cccc(O)c2C(O)=C2C(=O)[C@]3(O)C(O)=C(C(N)=O)C(=O)[C@@H](N(C)C)[C@@H]3[C@@H](O)[C@@H]21
not listed: [1] | [8] | [10]
inactive: all other assays above

CC(C)(C)C(=O)Oc1ccc(S(=O)(=O)Nc2ccccc2C(=O)NCC(=O)O)cc1
not listed: [2]
inactive: all other assays above

Cc1cn([C@H]2C[C@H](N=[N+]=[N-])[C@@H](CO)O2)c(=O)[nH]c1=O
not listed: [1] | [5] | [10]
inactive: all other assays above

COc1ccc2c(c1)c(CC(=O)O)c(C)n2C(=O)c1ccc(Cl)cc1
active: [5] 29.6 µM
not listed: [4] | [7] | [10]
inactive: all other assays above

Fc1ccc([C@@H]2CCNC[C@H]2COc2ccc3c(c2)OCO3)cc1
not listed: [1] | [7] | [10]
inactive: all other assays above

CC12CC3CC(C)(C1)CC(N)(C3)C2
inactive: [2] | [3] | [7] | [8] | [9] | [6]

CC[C@@]1(O)C(=O)OCc2c1cc1n(c2=O)Cc2cc3c(CN(C)C)c(O)ccc3nc2-1
active: [3] 26.4 nM and 131 nM | [4] 53.1 nM and 296 nM | [7] 94.4 nM and 52.6 nM | [10] 26.6 nM and 118 nM | [5] 6.7 nM and 23.5 nM | [8] 19.5 nM and 86.3 nM | [9] 47.3 nM and 26.4 nM
